Test results: PubChem BioAssay (NCATS)
Results filed as inconclusive are left out. The source made the active and inactive calls. Unless noted, calls come from the whole dose curve; as a rule, active = well fitted curve in the direction sought with a large enough effect; inconclusive = small, poorly fitted or top-dose-only effect, or another doubt; inactive = no such curve, though single readings can be large; an effect the other way counts as inactive or inconclusive.

How the values were obtained:
[1] = target: Lysosomal acid glucosylceramidase (Homo sapiens) (UniProt P04062); assay: Glucocerebrosidase-p2 (AID 348; in the data active = potency below about 10 µM; note: potency is the fitted concentration of half-maximal effect); details: purified GBA, blue fluorogenic substrate, 40 min
Chain of Lysosomal acid glucosylceramidase (Homo sapiens) (P04062 whole entry, looked up): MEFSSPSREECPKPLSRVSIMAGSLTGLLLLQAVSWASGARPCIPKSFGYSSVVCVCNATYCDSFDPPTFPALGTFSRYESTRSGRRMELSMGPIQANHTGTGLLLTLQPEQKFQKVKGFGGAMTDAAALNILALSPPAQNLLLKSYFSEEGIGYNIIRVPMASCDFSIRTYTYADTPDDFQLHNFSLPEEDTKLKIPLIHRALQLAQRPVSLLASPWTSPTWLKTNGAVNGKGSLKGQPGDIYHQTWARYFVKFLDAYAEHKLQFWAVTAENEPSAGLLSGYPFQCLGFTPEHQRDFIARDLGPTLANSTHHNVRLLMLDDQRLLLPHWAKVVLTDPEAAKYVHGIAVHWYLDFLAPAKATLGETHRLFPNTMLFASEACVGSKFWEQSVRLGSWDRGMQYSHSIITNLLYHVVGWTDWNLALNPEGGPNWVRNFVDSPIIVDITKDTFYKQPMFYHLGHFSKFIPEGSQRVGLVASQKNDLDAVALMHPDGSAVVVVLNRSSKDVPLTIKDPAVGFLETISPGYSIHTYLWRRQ
Method in brief: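 Normal human glucocerebrosidase (0.2 nM) with blue fluorogenic substrate (80 uM final) in citrate/phosphate pH 5.9 with 10mM sodium taurocholate, 0.01% tween-20; 40 min RT, NaOH/glycine stop; fluorescence Ex 365/Em 440; AC50 from a titration from 0.6 nM upwards.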

[2] = AP1 Signaling Pathway (AID 357; active = well fitted curve in either direction with a large enough effect, not every such curve was filed as active;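 note: ME-180 reporter cells stimulated with EGF at its EC50 level; % is set by controls: 0 for no effect and ±100 for the full control effect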); details: ME-180 AP-1-bla reporter, EGF-induced, beta-lactamase ratio, 5 h; at 7.69 µM (top of the series) unless noted
Method in brief: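 Titration-series screen for positive or negative modulators of EC50 EGF-induced signaling in ME-180 cells carrying an AP-1-driven beta-lactamase reporter. After 5 hours at 37 degrees Celsius, CCF4 460nm/530nm emission ratio gave %Activity; AC50 values derived.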

[3] = NFAT Signaling Pathway (AID 444; active = well fitted curve in either direction with a large enough effect, not every such curve was filed as active;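 note: carbachol stimulus at about its EC50 of 1 µM final; % is set by controls: 0 for no effect and ±100 for the full control effect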); details: Jurkat NFAT-bla M1, carbachol, beta-lactamase ratio, 5 h; at 7.69 µM (top of the series) unless noted
Method in brief: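 Read-out: CCF4 FRET ratio (460 nm/530 nm) after 1 h RT dye loading, used for %activity and AC50 from titration series. Cells: Jurkat NFAT-β-lactamase/M1 line, treated with compound plus 1 uM carbachol for 5 h, 37 °C.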

[4] = Stat Signaling Pathway (AID 446; active = well fitted curve in either direction with a large enough effect, not every such curve was filed as active;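 note: ME-180 cervical cancer cells given 40 pM IL-6 alongside compound; SIE-controlled beta-lactamase reporter measured as 460/530 nm FRET emission ratio; % is set by controls: 0 for no effect and ±100 for the full control effect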); details: ME-180 (cervical carcinoma) SIE beta-lactamase reporter, IL-6 stimulated, 5 h; at 7.69 µM (top of the series) unless noted
Method in brief: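 FRET read-out (405 nm excitation, 460/530 nm emission) of a beta-lactamase reporter under a STAT-inducible element in ME-180 cervical carcinoma cells. Cells with compound receive 40 pM IL-6 for 5 h. Values are normalised to AC90 stimulation and AC90 JAK-inhibitor controls.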

[5] = target: Glucocorticoid receptor (Homo sapiens) (UniProt P04150); assay: GR-GFP Redistribution (AID 450;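 active = compounds whose dose series gives a full or clear partial fitted curve of increased nuclear translocation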; note: potency is the fitted concentration of half-maximal effect); details: U2OS GR-GFP nuclear translocation, laser cytometry, 2 h
Chain of Glucocorticoid receptor (Homo sapiens) (P04150 whole entry, looked up, the tested form may be a part): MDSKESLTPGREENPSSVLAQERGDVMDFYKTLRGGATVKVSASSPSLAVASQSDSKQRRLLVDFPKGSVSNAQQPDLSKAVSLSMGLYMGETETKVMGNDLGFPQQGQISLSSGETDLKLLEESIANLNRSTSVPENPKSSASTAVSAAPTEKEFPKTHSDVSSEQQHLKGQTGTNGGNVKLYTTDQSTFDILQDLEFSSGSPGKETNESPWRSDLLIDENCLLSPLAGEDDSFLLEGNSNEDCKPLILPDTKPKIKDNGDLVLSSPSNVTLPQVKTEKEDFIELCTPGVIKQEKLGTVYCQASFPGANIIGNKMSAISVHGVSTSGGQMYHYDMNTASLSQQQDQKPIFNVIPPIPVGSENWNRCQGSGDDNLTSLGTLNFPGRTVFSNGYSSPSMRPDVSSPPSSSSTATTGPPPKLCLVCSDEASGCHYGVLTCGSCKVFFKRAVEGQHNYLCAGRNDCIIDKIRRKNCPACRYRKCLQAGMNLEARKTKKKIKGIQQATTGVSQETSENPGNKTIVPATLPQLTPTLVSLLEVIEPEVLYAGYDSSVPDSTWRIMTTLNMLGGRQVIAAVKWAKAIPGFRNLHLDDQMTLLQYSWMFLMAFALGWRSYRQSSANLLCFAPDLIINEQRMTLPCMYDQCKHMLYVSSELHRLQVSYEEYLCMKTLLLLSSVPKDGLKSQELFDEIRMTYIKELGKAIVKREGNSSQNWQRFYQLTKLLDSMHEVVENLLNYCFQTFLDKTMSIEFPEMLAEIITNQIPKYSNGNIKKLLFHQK

[6] = target: Glucocorticoid receptor (Homo sapiens) (UniProt P04150); assay: GR-EFC Redistribution (AID 451; calls by dose curve; note: potency is the fitted concentration of half-maximal effect); details: CHO-K1 GR-EFC translocation, beta-gal luminescence, 2 h
Method in brief: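 Translocation of GR-ED fusion to nuclear EA restores b-gal, read by luminescence after 1 h room-temperature detection. Engineered CHO-K1 biosensor cells, 1,000/well, exposed 2 h at 37 C to titrations up to 46 uM final.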

[7] = target: Mitogen-activated protein kinase 10 (Mus musculus) (UniProt Q61831); assay: JNK3 AlphaScreen Assay (AID 530; active = well fitted curve in either direction with a large enough effect, not every such curve was filed as active;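 note: kinase came from lysate of stimulated human HepG2 cells; signal reports phosphorylation of biotinylated GST-cJun 1-79 at Ser73 with 10 µM ATP; % is set by controls: 0 for no effect and ±100 for the full control effect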); details: JNK3 lysate, c-Jun phosphorylation; series mostly up to 57.1 µM
Method in brief: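 qHTS titrations with 15 min compound pre-incubation before adding ATP (10 uM final). Read-out: AlphaScreen of Ser73-phosphorylated biotin-GST-cJun using HepG2 lysate JNK3 activated by IL-1β and TNFα.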

[8] = target: 3',5'-cyclic-AMP phosphodiesterase 4B (Homo sapiens) (UniProt Q07343); assay: qHTS Assay for Inhibitors of PDE-IV (AID 607; active = well fitted activation curve with a large enough effect in the main read-out, with a control signal flat, not every such curve was filed as active; note: % of control where 0% means no effect); details: HEK293 ACTOne CNG channel cells, membrane potential fluorescence; series mostly up to 22.9 µM
Chain of 3',5'-cyclic-AMP phosphodiesterase 4B (Homo sapiens) (Q07343 whole entry, looked up): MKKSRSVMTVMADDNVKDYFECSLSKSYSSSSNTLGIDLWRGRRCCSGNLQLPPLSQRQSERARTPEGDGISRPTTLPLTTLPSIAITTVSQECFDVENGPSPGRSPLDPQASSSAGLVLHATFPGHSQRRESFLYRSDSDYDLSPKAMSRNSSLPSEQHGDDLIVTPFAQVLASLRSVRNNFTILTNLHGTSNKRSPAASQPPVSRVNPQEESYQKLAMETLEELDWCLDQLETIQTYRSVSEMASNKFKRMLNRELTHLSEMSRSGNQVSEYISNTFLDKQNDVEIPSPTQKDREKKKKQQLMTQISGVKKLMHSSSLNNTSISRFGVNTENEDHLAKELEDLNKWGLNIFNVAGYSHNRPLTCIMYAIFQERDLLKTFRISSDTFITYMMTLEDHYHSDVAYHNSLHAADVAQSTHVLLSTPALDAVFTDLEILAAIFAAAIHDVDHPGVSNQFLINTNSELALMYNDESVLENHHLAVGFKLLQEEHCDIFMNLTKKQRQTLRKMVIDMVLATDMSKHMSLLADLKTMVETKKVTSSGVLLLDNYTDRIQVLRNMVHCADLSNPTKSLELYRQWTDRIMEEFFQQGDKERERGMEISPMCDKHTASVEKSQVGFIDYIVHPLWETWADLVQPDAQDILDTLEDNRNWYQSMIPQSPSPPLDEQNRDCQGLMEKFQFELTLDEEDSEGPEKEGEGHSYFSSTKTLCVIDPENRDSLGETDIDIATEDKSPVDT
Method in brief: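 Cell-based read-out of cAMP via a modified cyclic nucleotide-gated channel and membrane potential dye (535/590 nm) in HEK293 cells expressing PDE4 endogenously. Compounds tested up to 22.9 uM final; 100 uM RO 20-1724 reference.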

[9] = qHTS Assay for Lipid Storage Modulators (AID 1519; calls by dose curve); details: Drosophila S3 cells, BODIPY lipid droplet/cell ratio, laser cytometry, cells loaded with oleic acid; for activity change, negative = inhibition: at 57.5 µM (top of the series)
Method in brief: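 Cells seeded at 5,000 per well were treated with compounds over a concentration series and loaded with oleic acid (400 uM, as added). Lipid droplet fluorescence (488 nm excitation, 500-530 nm channel) was read by laser-scanning cytometry and normalized to 20 uM Triacsin C.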

[10] = target: Dual specificity protein kinase CLK4 (Homo sapiens) (UniProt Q9HAZ1); assay: qHTS Assay for Inhibitors of CDC-like Kinase 4 (Kinase-Glo Assay) (AID 1770); details: recombinant Clk4, Kinase-Glo ATP depletion luminescence; series mostly up to 66.7 µM; note: % is set by controls: 0 for no effect and ±100 for the full control effect; nearly all actives have a fitted effect of over 65% in size
Chain of Dual specificity protein kinase CLK4 (Homo sapiens) (Q9HAZ1 whole entry, looked up): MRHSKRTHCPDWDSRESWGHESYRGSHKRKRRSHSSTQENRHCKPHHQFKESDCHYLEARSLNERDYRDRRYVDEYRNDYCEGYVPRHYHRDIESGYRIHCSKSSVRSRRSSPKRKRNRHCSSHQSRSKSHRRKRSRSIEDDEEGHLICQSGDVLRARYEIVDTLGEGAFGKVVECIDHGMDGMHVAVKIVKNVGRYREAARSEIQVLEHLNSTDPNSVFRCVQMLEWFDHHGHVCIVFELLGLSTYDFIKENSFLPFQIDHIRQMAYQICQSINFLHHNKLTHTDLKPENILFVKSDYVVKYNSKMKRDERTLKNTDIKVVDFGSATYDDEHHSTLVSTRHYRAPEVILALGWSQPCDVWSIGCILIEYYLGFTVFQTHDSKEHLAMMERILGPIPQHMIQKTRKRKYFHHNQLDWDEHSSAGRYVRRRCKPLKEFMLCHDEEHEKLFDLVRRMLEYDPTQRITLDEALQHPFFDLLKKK
Method in brief: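 Recombinant human Clk4 (25 nM) phosphorylated RS repeat peptide (100 uM) with 1 uM ATP in Tris pH 7.5/MgCl2/EGTA/DTT/Triton buffer for 4.5 h at room temperature. Residual ATP was quantified by Kinase-Glo luciferase luminescence.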

[11] = target: Dual specificity protein kinase CLK4 (Homo sapiens) (UniProt Q9HAZ1); assay: qHTS Assay for Inhibitors of CDC-like Kinase 4 (ADP-Glo Assay) (AID 1771); details: recombinant CLK4, ADP-Glo luminescence; series mostly up to 80 µM; note: % is set by controls: 0 for no effect and ±100 for the full control effect; nearly all actives have a fitted effect of over 70% in size
Method in brief: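 Compounds are pin-transferred onto substrate mix (100 uM RS peptide, 1 uM ATP), then 25 nM Clk4 is added. After 1 hr at room temperature, ADP-Glo reagent runs 45 min, detection reagent 30 min, then luminescence is read.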

[12] = target: Dual specificity protein kinase CLK4 (Homo sapiens) (UniProt Q9HAZ1); assay: qHTS Assay for Inhibitors of CDC-like Kinase 4 (ADP-FP Assay) (AID 1795); details: Transcreener ADP fluorescence polarization; series mostly up to 50 µM; note: % is set by controls: 0 for no effect and ±100 for the full control effect; nearly all actives have a fitted effect of over 60% in size
Method in brief: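 Recombinant human Clk4 (6.25 nM) phosphorylated RS repeat peptide (100 uM) with 1 uM ATP in Tris pH 7.5/MgCl2/EGTA/DTT/Triton buffer for one hour. ADP was quantified by Transcreener competitive fluorescence polarization against an ADP calibration curve.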

[13] = target: Ubiquitin carboxyl-terminal hydrolase 1 (Homo sapiens) (UniProt O94782); assay: Inhibitors of USP1/UAF1: Pilot qHTS (AID 504865); details: purified USP1/UAF1, Ub-rhodamine cleavage fluorescence; series mostly up to 54.9 µM;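 note: rhodamine fluorescence freed from ubiquitin-rhodamine substrate followed over time; top concentration of the series differs between compounds; % is set by controls: 0 for no effect and ±100 for the full control effect; nearly all actives have a fitted effect of over 35% in size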
Chain of Ubiquitin carboxyl-terminal hydrolase 1 (Homo sapiens) (O94782 whole entry, looked up): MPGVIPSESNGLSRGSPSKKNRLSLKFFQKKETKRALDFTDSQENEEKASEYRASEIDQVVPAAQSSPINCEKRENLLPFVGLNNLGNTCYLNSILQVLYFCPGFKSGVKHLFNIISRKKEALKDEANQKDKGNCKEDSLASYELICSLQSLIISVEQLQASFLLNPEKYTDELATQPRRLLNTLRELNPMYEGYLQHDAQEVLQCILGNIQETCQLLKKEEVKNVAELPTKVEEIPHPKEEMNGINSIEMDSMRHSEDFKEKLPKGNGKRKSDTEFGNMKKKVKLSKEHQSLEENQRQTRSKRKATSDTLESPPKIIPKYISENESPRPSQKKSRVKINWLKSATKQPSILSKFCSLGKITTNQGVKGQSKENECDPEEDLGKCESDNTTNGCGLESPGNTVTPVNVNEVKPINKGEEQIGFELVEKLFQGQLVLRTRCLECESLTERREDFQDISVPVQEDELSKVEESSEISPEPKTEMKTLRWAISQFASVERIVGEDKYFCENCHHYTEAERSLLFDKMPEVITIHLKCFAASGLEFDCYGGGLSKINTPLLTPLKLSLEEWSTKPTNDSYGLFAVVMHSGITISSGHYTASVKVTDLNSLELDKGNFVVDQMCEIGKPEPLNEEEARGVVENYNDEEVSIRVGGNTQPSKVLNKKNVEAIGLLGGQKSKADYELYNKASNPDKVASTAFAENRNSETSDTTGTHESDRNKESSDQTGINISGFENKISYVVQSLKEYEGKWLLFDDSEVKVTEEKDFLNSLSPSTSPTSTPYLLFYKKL
Method in brief: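 USP1/UAF1 complex (1nM) preincubated with compound 15 min at room temperature, then Ub-Rho substrate (150nM final) added. Fluorescence read kinetically at 480/540 nm, 6 reads every 60 seconds. Buffer: 50mM HEPES pH 7.8, 0.5mM EDTA, 0.1 mg/ml BSA, 1mM TCEP, 0.01% Tween-20.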

[14] = Primary qHTS for small molecule stabilizers of the endoplasmic reticulum resident proteome: Secreted ER Calcium Modulated Protein (SERCaMP) assay (AID 1508630); details: SH-SY5Y GLuc-SERCaMP (Gaussia luciferase released on ER calcium loss) secretion, thapsigargin, luminescence; series mostly up to 38.4 µM; note: % is set by controls: 0 for no effect and ±100 for the full control effect
Method in brief: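 The SH-SY5Y reporter protocol was run at 3 concentrations up to 38.3 uM (primary) or 11 concentrations (follow-up): 16 h compound, 100 nM thapsigargin for 4 h, then extracellular luciferase luminescence.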

[15] = target: Cytochrome P450 3A4 (Homo sapiens) (UniProt P08684); assay: qHTS Assay for Activators of Cytochrome P450 3A4 (AID 885); details: recombinant CYP3A4, Luciferin-PPXE luminescence, 60 min; series mostly up to 57.1 µM; note: nearly all actives have a fitted effect of over 65% in size
Chain of Cytochrome P450 3A4 (Homo sapiens) (P08684 whole entry, looked up): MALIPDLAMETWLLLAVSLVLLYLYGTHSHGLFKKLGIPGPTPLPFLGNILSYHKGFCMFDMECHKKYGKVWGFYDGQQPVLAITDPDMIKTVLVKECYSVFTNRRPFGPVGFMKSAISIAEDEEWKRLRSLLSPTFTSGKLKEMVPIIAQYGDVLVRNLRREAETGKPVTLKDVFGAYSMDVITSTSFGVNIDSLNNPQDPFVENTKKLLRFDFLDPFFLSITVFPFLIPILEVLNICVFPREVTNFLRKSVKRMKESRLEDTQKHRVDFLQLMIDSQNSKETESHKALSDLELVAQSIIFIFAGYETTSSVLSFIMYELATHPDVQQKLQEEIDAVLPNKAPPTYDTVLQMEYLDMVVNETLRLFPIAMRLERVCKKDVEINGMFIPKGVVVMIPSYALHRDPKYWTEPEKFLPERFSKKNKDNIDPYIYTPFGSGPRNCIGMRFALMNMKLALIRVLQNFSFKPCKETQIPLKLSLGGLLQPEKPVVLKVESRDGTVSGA
Method in brief: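 Luminescent readout of luciferin formed from 25 uM Luciferin-PPXE (KM level) by 20 nM CYP3A4 in 200 mM KPO4, with 60 min NADPH-driven reaction at room temperature after 10 min compound exposure. Ketoconazole (57 uM) defined 100% inhibition.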

[16] = measured here: cell count channel max response
[17] = measured here: lipid channel max response

Structure (SMILES) | Potency [1] | activity change, negative = inhibition [2] | activity change, negative = inhibition [3] | activity, negative = inhibition [4] | Potency [5] | Potency [6] | outcome [7] | Potency [8] | activity change, negative = inhibition [9] | max response [9, 16] | max response [9, 17] | Potency [10] | Potency [11] | Potency [12] | Potency [13] | Potency [14] | Potency [15]
COc1ccc(-c2nc3cnc(N4CCOCC4)nc3n(-c3ccccc3)c2=O)cc1 | > 11.4 µM (inactive) | 25.7% (inactive) | 23.9% (inactive) | 13.1% (inactive) | > 9.22 µM (inactive) | > 46 µM (inactive) | inactive | inactive | 1.08% (inactive) | 22% | 21.4% | inactive | inactive | inactive | inactive | inactive | 
Cc1nc2cnc(N3CCOCC3)nc2n(C2CC2)c1=O | > 11.4 µM (inactive) | -11.6% (inactive) | -11.7% (inactive) | -3.09% (inactive) | > 9.22 µM (inactive) | > 46 µM (inactive) | inactive | inactive | 7% (inactive) | 18% | 23.9% | inactive | inactive | inactive | inactive | inactive | inactive
CN(C)c1ncc2nc(-c3cc(F)cc(F)c3)c(=O)n(C3CC3)c2n1 | > 11.4 µM (inactive) | 5.31% (inactive) | -6.61% (inactive) | 10.2% (inactive) | > 9.22 µM (inactive) | > 46 µM (inactive) | inactive | inactive | 6.95% (inactive) | 8.84% | 14.6% | inactive | inactive | inactive | inactive | inactive | 
O=c1cnc2cncnc2n1Cc1ccc(F)cc1 | > 11.4 µM (inactive) | 8.77% (inactive) | -27.6% (inactive) | -8.63% (inactive) | > 9.22 µM (inactive) | > 46 µM (inactive) | inactive |  | -2.55% (inactive) | -3.3% | -6.15% | inactive | inactive | inactive | inactive | inactive | inactive
COc1ncc2nc(-c3ccc(F)cc3)c(=O)n(C3CC3)c2n1 | > 11.4 µM (inactive) | -9.24% (inactive) | -21.4% (inactive) | -4.24% (inactive) | > 9.22 µM (inactive) | > 46 µM (inactive) | inactive | inactive | 4.43% (inactive) | 16.8% | 19.3% | inactive | inactive | inactive | inactive | inactive | 
